JMJD2A Tudor inh: JMJD2A Tudor domain (human) inhibition; AlphaScreen JMJD2A-Tudor / H3K4me3 peptide binding; Potency, µM (highest dose often 114 µM), for inactives: at the highest dose activity change, negative = inhibition, hits mostly inhibitors; 390,000 compounds, 4.4% hits; AID 504339; also: potency is read from the fitted curve at half-maximal effect; % is scaled to controls: 0 for no effect and ±100 for the full control effect; nearly all actives have a fitted effect of over 50% in size
PI5P4Ka inh: PI5P4K alpha (human) kinase inhibition | 330,000 compounds, 1.2% hits | AID 652105 | max response, % | PI5P4Kalpha enzyme, ADP-Glo luminescence, 60 min; hits give low values; active = max response of -50% or lower; inconclusive = between -30% and -50%; inactive = -30% or higher; also: value at the top dose of about 77 µM; % is scaled to controls: 0 for no effect and ±100 for the full control effect
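Enzyme plus substrate dispensed, test compounds pinned in, then ATP (5 microM final) added. After 60 min at RT, ADP-Glo reagent 1 for 45 min and reagent 2 for 30 min preceded luminescence imaging.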
G9a block: blocks human histone lysine methyltransferase G9a; G9a H3K9 monomethylation, AlphaScreen, 2 h; Potency, µM (series often up to 102 µM), without a hit: at the highest dose activity, negative = inhibition, actives largely listed as inhibitors; 350,000 compounds, 8.8% hits; AID 504332; also: potency is read from the fitted curve at half-maximal effect; % is scaled to controls: 0 for no effect and ±100 for the full control effect; nearly all actives have a fitted effect of over 75% in size
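Readings reflect AlphaScreen signal from monomethyl-H3K9 antibody detection. HMT at 20 nM; substrate b-H3K9 500 nM; cofactor SAM 20 uM; 2 h RT reaction; compounds tested as titrations in qHTS with 15 min preincubation.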
PLK1 PBD block: PLK1 (human) polo-box domain binding inhibition | Plk1 PBD binding of FITC phosphopeptide, fluorescence polarization | Potency, µM, inactives show max response, negative = inhibition, usual class: inhibitors | P53350 | AID 720504 | 360,000 compounds, 2.8% hits; also: potency is read from the fitted curve at half-maximal effect; series mostly up to about 57 µM; % is scaled to controls: 0 for no effect and ±100 for the full control effect; nearly all actives have a fitted effect of over 65% in size
BAZ2B inh: BAZ2B (human) inhibition. Q9UIF8. AlphaScreen BAZ2B-H3K14Ac peptide displacement. Potency, µM (titrated, usually from 114 µM), inactives show at the top dose activity change, negative = inhibition, actives largely listed as inhibitors. 360,000 compounds, 4.4% hits. AID 504333; also: potency is read from the fitted curve at half-maximal effect; % is scaled to controls: 0 for no effect and ±100 for the full control effect; nearly all actives have a fitted effect of over 60% in size
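AlphaScreen displacement of biotin-H3(5-23)K14Ac peptide (50 nM final) from BAZ2B (50 nM final) in PBS pH 7.4, 0.01% Tween-20; complex preformed 30 min RT, then compounds (top 110 uM) 30 min RT, beads 20 min dark.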
HP1b chromo inh: HP1-beta chromodomain-methylated histone interaction inhibition | 390,000 compounds, 0.56% hits | AlphaScreen HP1-beta / biotin-H3K9me3 peptide binding | Potency, µM (doses to about 114 µM), without a hit: top-dose activity change, negative = inhibition, hits mostly inhibitors | AID 540317; also: potency is read from the fitted curve at half-maximal effect; nearly all actives have a fitted effect of over 70% in size
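HP1-beta protein (50 nM final) preincubated 30 min at room temperature with biotinylated H3(1-18)K9me3 peptide (50 nM) in PBS pH 7.4, 0.01% Tween-20, then compound added for 30 min. AlphaScreen streptavidin donor/nickel chelate acceptor beads (10 ug/mL final), 30 min dark, luminescence read.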
Active calls of the source: *; ? = inconclusive; . = no result given; ! = a repeat was not active; [ ] = another dose, or the depositor's remark. This is a sample that favours compounds with a hit; in the whole collection about 12% have one here. Unless noted, calls follow the shape of the dose curve; as a rule, active = well fitted curve in the direction sought with a large enough effect; inconclusive = small, poorly fitted or top-dose-only effect, or another doubt; inactive = no such curve, though single readings can be large; an effect the other way counts as inactive or inconclusive.

SMILES	JMJD2A Tudor inh	PI5P4Ka inh	G9a block	PLK1 PBD block	BAZ2B inh	HP1b chromo inh
O=C(COC(=O)/C=C/c1cccc([N+](=O)[O-])c1)Nc1cccnc1Cl	-10%	1	.	2%	.	24%
CCOC(=O)c1c(NC(=O)/C=C/c2ccc(C)o2)sc(C)c1C	-12%	.	8.9µM*	27µM*	-2%	?
Cc1cc(C)c2nc(NNC(=O)c3ccc(S(=O)(=O)N4CCCC(C)C4)cc3)sc2c1 (stereo not drawn)	?	4	45µM*	-15%	8.9µM*	-22%
CC(C)c1ccc(C2NC(=O)NC3=C2CCc2ccccc23)cc1 (stereo not drawn)	-16%	-1	32µM*	-19%	-7%	21%
COc1ccc2c(-c3ccc(OCCN4CCOCC4)cc3)c(-c3ccccc3OC)sc2c1	?	54	.	-17%	.	-17%
CC(C)c1ccc(C2c3c(-c4ccccc4O)n[nH]c3C(=O)N2Cc2ccncc2)cc1 (stereo not drawn)	-30%	.	5%[59 µM]	.	-4%	53%
O=[N+]([O-])c1cc([N+](=O)[O-])c2c(=Nc3ccccc3)n(-c3ccccc3)n(O)c2c1	?	?	35µM*	6µM*	20µM*	?
C/C=C/c1cccc(-c2nc(C(=O)NC3Cc4ccccc4C3)cc3c2[C@@H](CCO)N(C(C)=O)C3)c1	.	16	.	-5%	.	.
O=C1CCc2cc(S(=O)(=O)Nc3cc(F)cc(Cl)c3)c(F)cc2N1	-18%	.	.	.	.	.
Cc1sc(NC(=O)Nc2ccccc2)c(C(N)=O)c1C	-25%	-26	8.9µM*	-30%	-29%	?
Cc1ccc2[nH]c(=O)c(CN(Cc3cccs3)S(=O)(=O)c3ccc4c(c3)OCCO4)cc2c1	-10%[57.1 µM]	-5	1µM*	-24%	-9%	30%
O=C(Nc1cccc(S(=O)(=O)NC2=NCCC2)c1)c1ccccc1F	-8%	3	.	-12%	.	15%[57 µM]
COc1cccc(C2c3c(ncn(-c4cccc(F)c4)c3=N)Oc3ccc4ccccc4c32)c1 (stereo not drawn)	50µM*	.	.	.	.	.
Oc1ccc(C2CNCc3sccc32)cc1O (stereo not drawn)	50µM*	-10	3µM*	-10%	15%	?
COC(=O)c1ccc2c(=O)n(CCCCCC(=O)NCCc3ccccc3)c(=O)[nH]c2c1	-23%	.	1%[59 µM]	.	-2%	39%
Cc1cc(C)nc(/N=C2/NC(=O)CS2)n1	22µM*	.	20µM*	?	?	-14%
CCOC(=O)c1c(CN2CCN(c3ccccc3)CC2)oc2ccc(O)cc12	?	-4	40µM*	4%	?	-2%
Cc1nnc(NC(=O)CSc2ccc([N+](=O)[O-])cn2)s1	-18%	-2	?	3%	-1%	33%
CCc1nnc(NC(=O)CSc2nc3[nH]ncc3c(=O)[nH]2)s1	-8%	-3	?	-18%	-23%	22%
CCCN(CCC)C(=O)Cc1coc2ccc3ccccc3c12	7%	-2	50µM*	-10%	-4%	34%
CC(=O)N(C1=C(N2CCOCC2)C(=O)c2ccccc2C1=O)c1ccc(C(=O)O)cc1	-20%	-14	40µM*	?	-37%	37%
COc1cc(NC(=O)[C@H]2O[C@@H](n3ccc(N)nc3=O)[C@H](O)[C@@H]2O)cc(OC)c1OC	.	0	.	3%	.	.
CNC(=O)c1ccc(NC(=O)C2CCN(c3ncnc4sc(C)c(C)c34)CC2)cc1	-11%	-3	39%	2%	-8%	17%
Cc1ccc(S(=O)(=O)NCCNc2ccc(Br)c(C)c2)cc1	-10%	13	.	-4%	.	39%
O=C(COC(=O)c1ccncc1)Nc1cccc(Cl)c1	-11%[11.4 µM]	-28	-17%	21µM*	-24%	-20%
SMILES	JMJD2A Tudor inh	PI5P4Ka inh	G9a block	PLK1 PBD block	BAZ2B inh	HP1b chromo inh
COC(=O)c1sc2ccccc2c1NC(=O)c1ccc(S(=O)(=O)N2CC(C)CC(C)C2)cc1 (stereo not drawn)	-8%	12	29%[59 µM]	5%	-4%	41%
CC(C)c1nnc(NC(=O)c2nc(S(=O)(=O)Cc3ccccc3)ncc2Cl)s1	-25%	-10	8.9µM*	?	50µM*!	4%[57 µM]
Cc1ccc(NC2CCCN(C(=O)C3CCCCC3)C2)cc1C (stereo not drawn)	-35%	4	.	-9%	79µM*	12%
FC(F)(F)c1ccc(N2CCOCC2)c(NC2=NCCCCC2)c1	-15%	4	50µM*	-7%	?	18%
Cc1nnc(SC2CC(=O)N(c3ccccc3)C2=O)s1 (stereo not drawn)	12%	-3	8.9µM*	?	2%	-7%
COc1ccc(-c2cn3nc(N4CCCC(C(=O)Nc5cccc(OC)c5)C4)sc3n2)cc1 (stereo not drawn)	-24%	.	?	.	-7%	12%
COc1ccc(CCNc2ccc(C)cc2)cc1	40µM*	.	?	1%	?	?
COc1ccc(N2C(=O)CC(NNc3nc4ccccc4s3)C2=O)cc1 (stereo not drawn)	-3%	0	-20%[59 µM]	6%	-9%	42%
O=[N+]([O-])c1ccc(S(=O)(=O)NN=Cc2ccc3c(c2)OCO3)cc1	-27%	-5	.	-29%	.	0%
Cc1cccc(OCC(=O)N/N=C/c2cccn2C)c1	?	-4	?	-4%	-38%	-4%
O=C(O)Cc1sc(Nc2ccccc2)nc1-c1ccc(Cl)cc1	45µM*	-9	18µM*	21µM*	-28%	?
Cc1cc(C)c(NC(=O)c2nc3ccccc3nc2N2CCCCC2)c(C)c1	-1%	.	-5%[59 µM]	.	3%	30%
COC(=O)/C(C#N)=C/c1c(N2CCN(c3ccc(OC)cc3)CC2)nc2c(C)cccn2c1=O	11µM*	7	?	-8%	?	?
CCN(CC(=O)NCc1cccs1)C(=O)c1ccc(NS(=O)(=O)c2ccc(C(C)=O)cc2)cc1	-17%	0	-6%	-3%	8%	21%
CCN(CC)CCNc1ccc(CO)c2sc3ccccc3c(=O)c12	?	7	?	-18%	?	-9%
Cc1cccc(Oc2cc(NC(=O)Cn3cnc([N+](=O)[O-])n3)cc([N+](=O)[O-])c2)c1	?	14	14µM*	-3%	?	-18%
CSc1nc2ccc(NC(=O)CS(=O)(=O)c3ccccc3)cc2s1	.	0	.	-16%	.	.
CCn1c(CCCCc2n[nH]c(=S)n2CC)n[nH]c1=S	4.5µM*	-3	20µM*	-8%	-29%	?
CCOc1ccc(NC(=O)N2CCN(C(=O)c3nsc4ccccc34)CC2)cc1	5%	.	-22%[59 µM]	.	-3%	26%[57 µM]
O=C(c1ccc2[nH]c3c(c2c1)CCCC3)N1CCN(c2ccc(F)cc2)CC1	32µM*	1	?	14%	40µM*	?
Cc1ccc(-c2[nH][nH]c(=O)c(=O)c2N=Nc2ccccc2)cc1	-14%[11.4 µM]	-1	45µM*	30µM*	-30%	?

Screening results deposited in PubChem by National Center for Advancing Translational Sciences (NCATS).
